The results in this text go back to PubChem BioAssay AID1850 (Southern Research Specialized Biocontainment Screening …, 2009).

Hit rate of the full screen: of about 310,000 compounds, about 1,000 (0.32%) were called active. Only a sample is shown. Entries with a potency or affinity are not part of this list. Values without a mark were called inactive. How the calls were made is not given here.

A short description of this assay: PhoP regulon inhibitors, Salmonella typhi PhoP promoter GFP reporter, confirmatory (AID 1850).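 Further: 0% = induced wells with vehicle and 100% = uninduced wells.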 Particulars: fluorescence, 4 h, at 50 µM, stronger effect = higher value.
For the molecule `Cc1noc(C)c1C(=O)NCCC1=CCCCC1`, the inhibition (usually the relative decrease from the control value, in per cent) was 1.2%. `Cn1nnnc1SCCNC(=O)C1CCC(=O)N(Cc2ccc(Cl)cc2)C1` (centres undefined): the inhibition was -10.8%. As for `COc1ccc(NC(=O)C2CC(c3ccc(Cl)cc3)=NO2)cc1` (centres undefined), the inhibition was 7.66%.

As to `COc1cccc(OCC(O)CNC(C)c2ccccc2)c1` (centres undefined), the inhibition was 6.91%.

Turning to `COc1ccc(OCC(O)CNC(C)c2ccccc2)cc1` (centres undefined), the inhibition is 1.46%.

In the case of `CC(C)c1ccc(OCC(O)CNC(C)c2ccccc2)cc1` (centres undefined), the inhibition was 1.07%.

Take `CC(NCC(O)COCc1ccc(Cl)cc1)c1ccccc1` (centres undefined): the inhibition is -6.47%. Regarding `Cc1ccc(OCC(O)CNC(C)c2ccccc2)cc1C` (centres undefined), the inhibition was -6.36%. Regarding `NCC(O)COCCC12CC3CC(CC(C3)C1)C2` (centres undefined), the inhibition was -0.98%. For the molecule `O=C(CCC1CCCN(C(=O)c2cccc(F)c2)C1)N1CCN(c2ccccn2)CC1` (centres undefined), the inhibition is -7.6%. For `O=C(CCNS(=O)(=O)c1ccccc1)OCC(=O)c1ccc(Br)cc1`, the inhibition was -3.69%. For `COc1ccc(C2N(c3ccccc3)CCN2c2ccccc2)cc1O`, the inhibition was -8.63%. With `COc1ccccc1Cn1c(CCCO)nc2ccccc21`, the inhibition was 1.55%. `Oc1ccc(Cl)cc1CNn1cnnc1`: the inhibition is 9.93%. On to `Oc1ccc(Cl)cc1CNCc1ccc(Cl)cc1`, for which the inhibition was 12.4%. In the case of `CCOc1ccc(S(=O)(=O)NC(C)C(=O)NCc2ccccn2)cc1` (centres undefined), the inhibition is -3.4%. Regarding `OC(CN1CC=C(/C=C/c2ccc(Br)cc2)CC1)c1ccccc1` (centres undefined), the inhibition is -9.93%. Regarding `COc1ccc(/C=C/C2=CCN(C)CC2)cc1`, the inhibition is 17.2%. Take `CCOc1ccc(S(=O)(=O)N2CCN(C(=O)c3ccncc3)CC2)cc1`: the inhibition was -2.75%.

In the case of `CC1CN(C(=O)CCC(=O)NCc2ccccc2)c2ccccc2S1` (centres undefined), the inhibition is 6.38%. With `OC(CNCC1CCCO1)Cn1c2ccc(Br)cc2c2cc(Br)ccc21` (centres undefined), the inhibition is -0.49%. Turning to `OC(CNCC1CCCO1)Cn1c2ccccc2c2ccccc21` (centres undefined), the inhibition is 14.3%. For `NC(=O)Cn1c(=O)n(CC(=O)N2CCCCC2)c(=O)c2sccc21`, the inhibition was 2.84%. For `Cc1[nH]c2ccc(OC(F)(F)F)cc2c1CCNCc1cccc([N+](=O)[O-])c1`, the inhibition was 6.4%. Turning to `COc1ccc(CNCCc2c(C)[nH]c3ccc(OC(F)(F)F)cc23)c(OC)c1`, the inhibition is -3.23%. For the molecule `COc1ccc2[nH]c(C)c(CCNC(=S)Nc3ccccc3OC)c2c1`, the inhibition is -5.5%. As for `COc1ccc2[nH]c(C)c(CCNCc3cc(OC)c(OC)c(OC)c3)c2c1`, the inhibition was 7.48%. On to `O=C(CN1CCC(C(O)(c2ccccc2)c2ccccc2)CC1)Nc1cc(Cl)ccc1Cl`, for which the inhibition is -20%. For `COc1ccccc1C(=O)NC(=O)Nc1nc(-c2ccccc2)cc(C(F)(F)F)n1` the value was 2.17%; for `COc1cc(/C=C/C(=O)O)ccc1O`, 10.8%; for `C/C=C/c1ccc(O)c(OC)c1`, 1.57%.

Consider `C/C(=N\Nc1nc(C)cc(-c2ccccc2)n1)c1ccc(O)cc1`, for which the inhibition is -2.43%. The same measure for `Cc1cccc(C)c1NC(=O)CN(C)C(=O)c1ccc2nc[nH]c2c1`: 1.29%; for `Cc1ccc(C(=O)NCC(C)NC(=O)c2ccc(C)c([N+](=O)[O-])c2)cc1[N+](=O)[O-]` (centres undefined): -3.75%. Consider `CCOC(=O)c1ccc(-c2ccc(C3Nc4ccccc4C(=O)N3O)o2)cc1` (centres undefined), for which the inhibition was -7.99%.

With `O=C1c2ccccc2NC(c2ccc(-c3cccc([N+](=O)[O-])c3)o2)N1O` (centres undefined), the inhibition was -4.04%.

Consider `CCN1CCN(c2ccc(S(=O)(=O)N3CCCCC3)cc2NC(=O)c2ccccc2)CC1`, for which the inhibition was -7.27%. Take `CSC(=NS(=O)(=O)c1ccc(C)cc1)SC`: the inhibition is 2.62%. Take `CCC(C)(C)NC(=O)CN(CC1CCCO1)C(=O)CCC(=O)Nc1nccs1` (centres undefined): the inhibition was 1.73%. `CCOC(=O)C1CCN(c2cc3c(cc2NC(=O)c2ccccc2F)n(C)c(=O)n3C)CC1`: the inhibition is -6.44%.

Regarding `CCOC(=O)c1cn(CC2CC2)c2cc(F)c(F)cc2c1=O`, the inhibition was -1.36%. `CCN(CC)CCCNC(=O)c1c(O)c2cc(F)cc3c2n(c1=O)C(C)CC3` (centres undefined): the inhibition was -12.5%.

`O=C(O)c1cn(-c2ccc(F)c(F)c2)c2c(F)c(F)c(F)c(F)c2c1=O`: the inhibition was -8.9%. In the case of `CC1CCc2cc(F)cc3c(O)c(C(=O)NCCN(C)C)c(=O)n1c23` (centres undefined), the inhibition was -11.2%.

In the case of `C[n+]1ccccc1/C=C/c1ccc(F)c(F)c1`, the inhibition is -2.41%. As to `N#Cc1ccccc1OCC(O)CS(=O)(=O)c1ccccc1` (centres undefined), the inhibition was 8.05%. On to `Cc1ccc(NNC(=O)c2cc(C(C)(C)C)nn2Cc2ccccc2)cc1`, for which the inhibition is 1.12%. For `Cc1cc(C)cc(NS(=O)(=O)c2csc(C(N)=O)c2)c1` the value was -4.13%; for `N#Cc1c(C(F)(F)F)cc(Cc2ccccc2)nc1SCC(=O)NCC(=O)O`, -9.26%; for `Cc1ccc2oc(=O)c3cc(C(=O)NCCCN4CCc5ccccc5C4)sc3c2c1`, -1.04%. For `Cc1c(OCC(=O)N[C@@H](Cc2c[nH]c3ccccc23)C(=O)O)ccc2c1oc(=O)c1ccccc12` the value was 4.69%.

As to `CCOC(=O)C1CCCN(C(=O)c2ccc3nc(-c4ccccc4)c(-c4ccccc4)nc3c2)C1` (centres undefined), the inhibition was 5.36%. Regarding `CCCc1nc2sc(C(=O)OCC)c(N)c2c2c1COC(C)(C)C2`, the inhibition was 0.3%. For `O=C(CSc1nccc(=O)[nH]1)Nc1ccc(Br)c(Cl)c1`, the inhibition is 4.82%. With `CCN(CC)C(=O)CSc1nc(COc2ccccc2)nc2ccccc12`, the inhibition is -0.33%. For `CC[C@H](C)[C@@H](CNC)NC[C@@H](Cc1ccc(O)cc1)NCC(C)(C)C` the value was 4.52%; for `CC[C@@H](C)[C@H](CN[C@H](CNC)[C@@H](C)O)NCCc1ccc(OC)cc1`, 4.36%. As to `O=C(O)CCCC(=O)NCCCCc1ccccc1`, the inhibition is -10.7%. Turning to `CCCCCSc1cc(OC)c(CCN(C)C)cc1OC`, the inhibition is 11.2%.

`COc1cc2ccc3c(CCN(C)C)cc(OC)c(OC)c3c2cc1OC`: the inhibition is 13.6%. With `CCCCCCSc1cc(-c2nc3cc(C)ccn3c2NCCCC)ccc1OC`, the inhibition was 0.7%.

With `CNCCc1ccc(OC)c(OC)c1`, the inhibition was 10.9%. Turning to `CCCCCSc1cc(O)c(C(CNC)C(C)C)cc1OC` (centres undefined), the inhibition is -3.45%. For the molecule `CCCCCSc1cc(OC)c(CCN)cc1OC`, the inhibition is 15.9%. Take `Cc1ccccc1S(=O)Cc1ccc(C(=O)NC2CCN(Cc3ccccc3)CC2)o1` (centres undefined): the inhibition is -1.02%. The same measure for `COCC1CCN(C(=O)C2CCC(=O)N(CCc3cccc(F)c3)C2)CC1` (centres undefined): -0.82%; for `COc1cc(/C=N/N2CCN(c3ccc(Cl)cc3)CC2)cc(OC)c1OC(C)=O`: -1.44%. On to `CC(=O)N1CCN(c2ccc(NC(=O)c3cccc(Cl)c3)cc2)CC1`, for which the inhibition is 13.2%. On to `O=C(CCS(=O)(=O)c1ccc(Cl)cc1)Nc1nc(-c2ccncc2)cs1`, for which the inhibition is -19.9%. For `Cc1ccc(C(=O)Nc2ccccc2Sc2ccccc2)cc1` the value was 8.29%. As to `Cc1ccc(C(=O)CC(=O)c2ccccc2)cc1`, the inhibition is 2.22%.

With `Cc1cc(Nc2cccc(C(F)(F)F)c2)n2nc(C)nc2n1`, the inhibition is 2.14%.

As for `Brc1ccc2c(c1)C(C1=NCCN1)c1ccccc1CS2` (centres undefined), the inhibition was -3.48%. For `Clc1ccc2c(c1)C(OC1CN3CCC1CC3)c1ccccc1CS2` (centres undefined) the value was -1.82%; for `COc1ccc(C(=O)NCCCOC(=O)c2ccc(OC)cc2)cc1`, -6.57%; for `CCOC(=O)c1sc(=NC(=O)c2ccc(F)cc2)n(C)c1C`, 0.21%. As for `Cc1cc(N2CCC(C)CC2)nc(-c2ccccc2O)n1`, the inhibition is -7.47%. With `Cc1cc(N2CCN(C3CCCCC3)CC2)nc2cccc(O)c12`, the inhibition is 40.7%. As for `CN(C)c1ccc(/C=N/NC(=O)c2cccc(C(=O)N/N=C/c3ccc(N(C)C)cc3)n2)cc1`, the inhibition is -1.09%. In the case of `COc1ccc(-c2ccc(=O)n(CC(=O)Nc3cccc(O)c3)n2)cc1OC`, the inhibition was -4.09%.

Take `O=c1cc(CN2CCN(C/C=C/c3ccccc3)CC2)c2cc(O)ccc2o1`: the inhibition was 0.2%.

As to `O=c1cc(CN2CCN(C/C=C/c3ccccc3)CC2)c2cc(O)c(-c3ccccc3)cc2o1`, the inhibition is 1.7%. Regarding `COc1cc(C(=O)NCC(=O)OCC(=O)Nc2nnc(-c3ccccc3)o2)cc(OC)c1OC`, the inhibition is 1.32%.

For `COc1cccc(NS(=O)(=O)c2nc3nc(C)cc(C)n3n2)c1`, the inhibition was 5.81%.

With `Cc1cc(C)n2nc(S(=O)(=O)NC(C)(C)C)nc2n1`, the inhibition was -11.7%. Turning to `CCOc1cc2[nH]c(=O)n(CCCC(=O)NCc3ccco3)c(=O)c2cc1OCC`, the inhibition was -5.99%. As for `O=C(CNS(=O)(=O)/C=C/c1ccccc1)OC1CCOC1=O` (centres undefined), the inhibition was -7.99%.

Turning to `Cc1cc(C)n(C(C[N+](=O)[O-])c2ccc(Cl)cc2)n1` (centres undefined), the inhibition is 17.4%. `COc1ccc(C(C[N+](=O)[O-])n2nc(C)cc2C)cc1` (centres undefined): the inhibition is 3.95%. On to `O=C(NCCCc1ccncc1)C1CCC(=O)N(Cc2ccc(Cl)cc2)C1` (centres undefined), for which the inhibition is 2.99%. `CC(C)(C)NC(=S)NNC(=O)[C@H]1C[C@@H]1c1ccccc1`: the inhibition was -2.2%. In the case of `CN(C)C(=O)Oc1cccc(OCc2n(C)c3ccccc3[n+]2C)c1`, the inhibition was -12.8%. For the molecule `Cc1cccc(OCCCCn2c(CO)nc3ccccc32)c1`, the inhibition is 1.97%. For `CCCCOC(=O)Cn1c(=N)n(CCC)c2ccccc21`, the inhibition is -6.14%. `CCCCCOC(=O)Cn1c(=O)oc2ccc(C)cc21`: the inhibition is -6.52%. For `CCCCOC(=O)Cn1c2ccc(OC)cc2c2nc3ccccc3nc21` the value was -14.3%. Take `CCCCCOC(=O)Cn1c(=O)oc2ccccc21`: the inhibition was 4.41%.

Turning to `CCCCCCCCCCOC(=O)Cn1c(COc2ccccc2)[n+](C)c2ccccc21`, the inhibition was 0.36%. The same measure for `CCCCOC(=O)Cn1c(=O)n(CC(=O)OCCCC)c2ccccc21`: 2.5%.
